For 40 compounds, outcome results are on record in PubChem BioAssay (EPA / NIEHS).

Structures are written as SMILES. Results filed as inconclusive are left out. Activity calls are given as the source filed them. The calls were made as follows: active = hit-call score of the fitted dose curve at least 0.9, where 1 is the maximum; inconclusive = response in the unintended direction; inactive = score below 0.9.

A short description of this test: Tanguay_ZF_120hpf_SOMI_legacy: (Legacy) Oregon State University Tanguay Lab 120 Hour Post-fertilization zebrafish Assay for Somite Malformation (AID 2283647). On the procedure: Tanguay_ZF_120hpf_legacy is a whole embryo, multiplexed endpoint assay using zebrafish larvae exposed for 120 hours post fertilization on a 96-well plate.Tanguay_ZF_120hpf_SOMI_legacy is one of one assay component(s) measured or calculated from the Tanguay_ZF_120hpf_legacy assay. It is designed to make measurements of zebrafish development as detected with brightfield microscopy of developing zebrafish embryos.Data from the assay component Tanguay_ZF_120hpf_SOMI_legacy was analyzed into 1 assay endpoints. This assay endpoint, Tanguay_ZF_120hpf_SOMI_legacy, was analyzed in the positive analysis fitting direction relative to DMSO as the negative control and baseline of activity. Using a type of morphology reporter, gain-of-signal activity can be used to understand changes in developmentals as they relate to the whole embryo. To generalize the intended target to other relatable targets, this assay endpoint is annotated to the zebrafish development intended target family, where the subfamily is somitogenesis.
Zebrafish husbandry: Tropical 5D wild-type adult zebrafish were housed in at an approximate density of 1000 per 100 gallon tank at the Sinnhuber Aquatic Research Laboratory, Oregon State University, Corvallis, OR. Each tank was kept at standard laboratory conditions of 28C on a 14-h light/10-h dark photoperiod in fish water consisting of reverse osmosis water supplemented with a commercially available salt (Instant Ocean). Spawning funnels were placed into the tanks the night prior, and embryos were collected and staged. To increase bioavailability, the chorion was enzymatically removed using pronase (63.6mg/ml, >/= 3.5U/mg, Sigma-Aldrich: P5147) at 4 hours post fertilization (hpf) using a custom automated dechorionator.Chemical exposures: Six hpf dechorionated embryos were placed 1 embryo per well in a 96-well plate prefilled with 90 ul of EM using automated embryo placement systems (AEPS). Ten microliters of each row of dilution plate 2 was added to 2 exposure plates. The final DMSO concentration used was 0.64% (vol/vol). Thirty-two embryos were also exposed to 5uM trimethyltin chloride (positive control). Plates were sealed to prevent evaporation and foil covered to reduce light exposure and kept in a 28C incubator. Embryos were statically exposed until 120 hpf. At 24 hpf, embryos were assessed for photomotor response using a custom photomotor response analysis tool (PRAT) and for developmental toxicity endpoints (MO24: mortality at 24 hpf, DP: developmental progression, SM: spontaneous movement, and NC: notochord distortion). At 120 hpf, locomotor activity was measured using Viewpoint Zebralab and assessed for 18 endpoints. Zebrafish acquisition and analysis program (ZAAP), a custom program designed to inventory, acquire, and manage zebrafish data, was used to collect developmental endpoints as either present or absent (i.e., binary responses were recorded). If mortality occurred for an embryo (at either 24 or 120 hpf), the non-mortality endpoints were not measured.
In the case of `CC1=C(/C=C/C(C)=C/C=C/C(C)=C/CO)C(C)(C)CCC1`, the compound was called inactive.
As for `CC(=O)OC/C=C(\C)CCC=C(C)C`, the compound was classed as inactive.
With `C1CCC(SSC2CCCCC2)CC1`, the compound was classed as inactive.
Take `O=c1c(O)c(-c2ccc(O)c(O)c2)oc2cc(O)cc(O)c12`: the call was inactive.
Turning to `Nc1ccc(S(=O)(=O)c2ccc(N)cc2)cc1`, the result was inactive.
In the case of `Nc1ccccc1N` it was “inactive”; in that of `CCOC(=O)CCC(=O)OCC`, “inactive”.
In the case of `NCCO` it was “inactive”; in that of `CC(C)c1ccc(C(=O)N=C(N)N)cc1S(C)(=O)=O`, “inactive”; in that of `C[C@]12C=CC(=O)C=C1CC[C@@H]1[C@@H]2C(=O)C[C@@]2(C)[C@H]1CC[C@]2(O)C(=O)CO`, “inactive”.
In the case of `COCCOCCOC` it was “inactive”; in that of `O=C(N[C@@H](Cc1ccccc1)[C@@H](O)C(=O)N1C[C@@H](O)[C@@H](O)C1)c1cc2cc(Cl)ccc2[nH]1`, “inactive”; in that of `C=CCc1ccc(O)c(OC)c1`, “inactive”.
Consider `Cc1cccc(Nc2cc(Cl)nc(SCC(=O)O)n2)c1C`, for which the result was inactive.
Consider `CN1CCN(Cc2cc(-c3ccc4[nH]c(=O)oc4c3)co2)[C@@H](c2ccc(F)cc2)C1`, for which the call was inactive.
With `Cc1ccc(C)c(O)c1C`, the outcome was inactive.
Take `Cc1cc(NC(=O)C(=O)O)cc(C)c1Oc1ccc(O)c2c1CCC2`: the outcome was inactive.
As to `CCCCCCCC=O`, the call was inactive.
In the case of `Nc1ccc2c(c1)C(=O)c1ccccc1C2=O` it was “inactive”; in that of `COc1cc(-c2nc(NC(=O)c3cc4cc(C)cc(C)c4n3CC(=O)O)sc2CCC2CCCCC2)c(OC)cc1Cl`, “inactive”.
Next, `OC[C@@H](O)[C@@H](O)[C@H](O)[C@H](O)CO`: “inactive”.
Next, `Cc1ccc(N(C)C)cc1`: “inactive”; `CCCCCCCCCCO`: “inactive”; `Cc1cccc([N+](=O)[O-])c1C`: “inactive”.
For `Cc1nc(C)nc(N2C[C@@H](C)N(c3ccnc([C@@H](C)O)n3)[C@@H](C)C2)n1`, the call was inactive.
For the compound `CCCCCCCCCCCCCCCC`, the compound was called inactive.
Turning to `FC(F)(F)C(F)(F)C(F)(F)C(F)(F)C(F)(F)C(F)(F)CCI`, the compound was called inactive.
As to `O=c1[nH]cc(F)c(=O)[nH]1`, the compound was called inactive.
`Cc1cc(=O)[nH]c(=S)[nH]1`: the compound was called inactive.
In the case of `C=CCOC(=O)c1ccccc1C(=O)OCC=C` it was “inactive”; in that of `Oc1ccc2c(c1)OC[C@@H](N1CCC(O)(c3ccc(F)cc3)CC1)[C@H]2O`, “inactive”.
With `Cc1nc(-c2ccc3c(c2)CCN(CCC2CCC(NC(=O)/C=C/c4ccc(F)cc4)CC2)CC3)no1` (stereo not given), the compound was called inactive.
For the compound `O=[N+]([O-])C(CO)(CO)CO`, the result was inactive.
Next, `COc1ccc(C)cc1N`: “inactive”; `O=C(O)Cc1ccccc1Nc1c(Cl)cccc1Cl`: “inactive”.
Take `CNC(=O)[C@H]1O[C@@H](n2cnc3c(NCc4cc(Cl)ccc4OCc4cc(C)no4)ncnc32)[C@H](O)[C@@H]1N`: the result was inactive.
Next, `Cc1oc(-c2ccccc2)nc1CCOc1cccc2c1ccn2CCC(=O)O`: “inactive”.
Next, `CC(=O)OCCOCCOCCOC(C)=O`: “inactive”; `CCOc1ccc2c(c1)C(C)=CC(C)(C)N2`: “inactive”; `O=C(O)CCCCC(=O)O`: “inactive”.
